In all, about 1,400 compounds went through this assay and about 350 (25%) were called active. About 2% were inconclusive and are not listed. How the calls were made is not given here. Not all results are given here. Measured potencies and affinities stand elsewhere.
experiment: C. difficile growth inhibition, confirmation, 4-point retest (AID 1224921); conditions: Clostridioides difficile clinical isolate growth, OD600, 24 h, active compounds read low; at 30 µM unless noted;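 further: plate controls were DMSO wells for no effect and levofloxacin 16 µg/mL wells for full effect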

Max activity, inactive:
C[C@H](CO)N1C[C@H](C)[C@H](CN(C)C(=O)NC2CCCCC2)Oc2c(NC(=O)Nc3ccc(C(F)(F)F)cc3)cccc2C1=O 35.7% [at 1.95 µM], C[C@H](CO)N1C[C@H](C)[C@@H](CN(C)Cc2ccc3c(c2)OCO3)Oc2c(NC(=O)Nc3ccc(C(F)(F)F)cc3)cccc2C1=O 43.3%, C[C@@H]1CN([C@H](C)CO)C(=O)c2cccc(NC(=O)Nc3ccc(C(F)(F)F)cc3)c2O[C@H]1CN(C)Cc1ccc2c(c1)OCO2 43.4% [at 8 µM], C[C@@H]1CN([C@@H](C)CO)C(=O)c2cccc(NC(=O)Nc3ccc(F)cc3)c2O[C@H]1CN(C)CC1CCCCC1 13.5% [at 8 µM], CCCC(=O)Nc1ccc2c(c1)OC[C@H](C)N(CCc1ccccc1)C[C@@H](C)[C@@H](OC)CN(C)C2=O -11.5% [at 0.5 µM], C[C@@H]1CN([C@@H](C)CO)C(=O)Cc2cc(N(C)C)ccc2O[C@H]1CN(C)Cc1ccc(-c2ccccc2)cc1 20.5% [at 8 µM], C#CCNC(=O)C1=C[C@H](c2cn(C(C)=O)c3ccccc23)C[C@H](OCc2ccc(CO)cc2)O1 -9.52% [at 0.5 µM], O=C(N[C@H]1C=C[C@@H](CC(=O)N2CCOCC2)O[C@@H]1CO)c1cccc(F)c1 -5.96%, C[C@@H]1CCCCO[C@H](CN(C)CC2CC2)[C@H](C)CN([C@@H](C)CO)C(=O)c2cc(NC(=O)Nc3cccc4ccccc34)ccc2O1 13.7%, CCc1cnc(N2[C@H](CO)[C@H](c3ccc(C#CC(C)C)cc3)[C@@H]2C#N)s1 17% [at 1.95 µM], CC(C)CC#Cc1ccc2c(c1)O[C@H](CN(C)Cc1cccnc1)[C@@H](C)CN([C@H](C)CO)S2(=O)=O 42.9%, CC(C)Cc1ccc(CN2CC[C@@H](NC(=O)c3ccccc3)C2)cc1 20.1% [at 8 µM], C[C@H](CO)N1C[C@H](C)[C@@H](CN(C)C(=O)Nc2ccc(C(F)(F)F)cc2)Oc2c(NC(=O)c3ccc(-c4nccs4)cc3)cccc2C1=O 7.84%, Cc1ccc(S(=O)(=O)N[C@H]2CC[C@H](CCNS(=O)(=O)Cc3ccccc3)O[C@H]2CO)cc1 -13.6% [at 7.5 µM], O=C(NCC[C@@H]1CC[C@H](NC(=O)Nc2cc(F)ccc2F)[C@H](CO)O1)Nc1ccc(Cl)cc1 -10.4% [at 0.5 µM], O=S(=O)(NCC[C@H]1CC[C@H](NS(=O)(=O)c2ccccc2Cl)[C@H](CO)O1)c1ccc(Cl)cc1 10% [at 7.5 µM], O=C(C[C@@H]1CC[C@H](NC(=O)Nc2cc(F)ccc2F)[C@H](CO)O1)NCc1ccc2c(c1)OCO2 4.18% [at 8 µM], CC(C)NC(=O)NCC[C@H]1CC[C@@H](NS(=O)(=O)c2ccc(Oc3ccccc3)cc2)[C@H](CO)O1 9.67%, CC(C)NC(=O)NCC[C@H]1CC[C@@H](NS(=O)(=O)c2ccc(Oc3ccccc3)cc2)[C@@H](CO)O1 13.9% [at 35 µM], CC(C)CC#Cc1ccc2c(c1)O[C@@H](CN(C)C(=O)c1ccccc1)[C@@H](C)CN([C@@H](C)CO)S2(=O)=O 35.1%, CC(=O)N(C)C[C@H]1Oc2ncc(-c3ccc(C#N)cc3)cc2C(=O)N([C@H](C)CO)C[C@H]1C -10.1% [at 1.95 µM], CO[C@H]1CN(C)C(=O)c2cc(NS(=O)(=O)c3cccc(F)c3)ccc2OC[C@H](C)N(Cc2cc(F)ccc2F)C[C@H]1C 7.97%, CCC(=O)Nc1ccc2c(c1)C(=O)N(C)C[C@@H](OC)[C@@H](C)CN(C(=O)CN1CCOCC1)[C@H](C)CO2 18.1%, CCCN1C[C@H](C)[C@H](OC)CN(C)C(=O)c2cc(NC(=O)c3cccc(OC)c3)ccc2OC[C@@H]1C -8.29% [at 0.5 µM], C[C@H](CO)N1C[C@H](C)[C@@H](CN(C)Cc2ccc3c(c2)OCO3)Oc2ccc(NC(=O)Nc3ccc4c(c3)OCO4)cc2C1=O -9.66% [at 8 µM], C[C@H](CO)N1C[C@H](C)[C@@H](CN(C)S(=O)(=O)CC(F)(F)F)OCc2ccccc2-c2c(n(C)c3ccccc23)C1=O 24.2%, CC(C)CC#Cc1ccc2c(c1)O[C@@H](CN(C)Cc1ccncc1)[C@H](C)CN([C@H](C)CO)S2(=O)=O 18.2% [at 8 µM], C[C@@H]1CN([C@@H](C)CO)S(=O)(=O)c2ccc(C#CCC3CCCC3)cc2O[C@H]1CN(C)C(=O)CC1CC1 -15.8% [at 1.95 µM], O=C(C[C@H]1CC[C@H](NC(=O)CCN2CCCCC2)[C@H](CO)O1)Nc1nccs1 -18.1% [at 8 µM], C[C@@H]1CN([C@@H](C)CO)C(=O)c2cc(C#CC3CCCCC3)cnc2O[C@H]1CN(C)Cc1cccnc1 21.1%, C[C@@H]1CN([C@@H](C)CO)C(=O)c2cc(C#CC3CCCCC3)cnc2O[C@@H]1CN(C)Cc1cccnc1 58.9%, CCCNC(=O)N(C)C[C@H]1Oc2ncc(C#CCc3ccccc3)cc2C(=O)N([C@@H](C)CO)C[C@@H]1C 16.1%, COc1ccc(C#Cc2cnc3c(c2)C(=O)N([C@@H](C)CO)C[C@H](C)[C@@H](CN(C)CC2CCOCC2)O3)cc1 8.65% [at 8 µM], C[C@H](O)C#Cc1cnc2c(c1)C(=O)N([C@@H](C)CO)C[C@H](C)[C@H](CN(C)Cc1ccc(-c3ccccc3)cc1)O2 31.6%, CC(=O)N(C)C[C@@H]1Oc2ncc(C#Cc3ccc(F)cc3)cc2C(=O)N([C@@H](C)CO)C[C@H]1C 24.8%, CCCN1C[C@@H](C)[C@@H](OC)CN(C)C(=O)c2cc(NC(=O)c3cccc(F)c3)ccc2OC[C@H]1C -11.3% [at 1.95 µM], CO[C@@H]1CN(C)C(=O)c2cc(NC(C)=O)ccc2OC[C@@H](C)N(C(=O)c2ccccn2)C[C@@H]1C -15.1% [at 8 µM], C[C@H]1CN([C@@H](C)CO)C(=O)Cc2cc(NS(=O)(=O)c3cccs3)ccc2O[C@@H]1CN(C)Cc1ccc(Cl)c(Cl)c1 33.5% [at 8 µM], COc1ccc(NC(=O)Nc2ccc3c(c2)[C@H]2C[C@H](CC(=O)N[C@@H](C)c4ccccc4)O[C@@H](CO)[C@H]2O3)cc1 -8.28% [at 2.1 µM], Cc1ccccc1S(=O)(=O)N1[C@H](CO)[C@@H](c2ccc(C#CC3CC3)cc2)[C@@H]1C#N 34.7%, COc1ccccc1C#Cc1ccc([C@H]2[C@@H](C#N)N(C(=O)C3CC3)[C@H]2CO)cc1 22.1% [at 8 µM], O=C(C[C@@H]1CC[C@@H](NC(=O)Nc2cc(F)ccc2F)[C@H](CO)O1)NCc1ccc2c(c1)OCO2 8.77%, C[C@@H]1CN([C@H](C)CO)C(=O)c2cc(NC(=O)Nc3cccc4ccccc34)ccc2O[C@@H](C)CCCCO[C@H]1CN(C)S(=O)(=O)c1cn(C)cn1 30.5% [at 35 µM], CO[C@@H](CN(C)S(=O)(=O)c1ccc(C)cc1)[C@H](C)CN(C(=O)Nc1ccccc1F)[C@@H](C)CO -7.73% [at 8 µM], CO[C@@H]1CN(C)C(=O)c2ccc(NS(=O)(=O)c3cn(C)cn3)cc2OC[C@@H](C)N(Cc2ccc(C(F)(F)F)cc2)C[C@H]1C 35.5% [at 8 µM], CO[C@@H]1CN(C)C(=O)c2cc(NS(=O)(=O)c3cn(C)cn3)ccc2OC[C@@H](C)N(Cc2ccc(C(F)(F)F)cc2)C[C@H]1C 43.6%, C[C@@H]1CCCCO[C@@H](CN(C)S(=O)(=O)c2cn(C)cn2)[C@H](C)CN([C@H](C)CO)C(=O)c2cc(NS(=O)(=O)c3ccccc3)ccc2O1 -10.5% [at 0.5 µM], CO[C@H]1CN(C)C(=O)c2cc(NC(=O)c3cccc(F)c3)ccc2OC[C@H](C)N(C(C)=O)C[C@@H]1C -4.07% [at 1.95 µM], C[C@@H]1CN([C@H](C)CO)S(=O)(=O)c2ccc(C3=CCCCC3)cc2O[C@@H]1CN(C)Cc1ccncc1 19.4%, COc1ccc(S(=O)(=O)Nc2ccc3c(c2)OC[C@@H](C)N(C)C[C@@H](C)[C@H](OC)CN(C)C3=O)cc1 -9.73% [at 1.95 µM], C[C@@H]1CN([C@H](C)CO)C(=O)Cc2cc(NS(C)(=O)=O)ccc2O[C@@H]1CN(C)Cc1ccc(-c2ccccc2)cc1 52.1%, O=C(C[C@@H]1C[C@@H]2c3cc(NC(=O)Nc4ccc(C(F)(F)F)cc4)ccc3O[C@@H]2[C@H](CO)O1)NCc1ccccn1 -9.23% [at 1.95 µM], CCCC(=O)Nc1ccc2c(c1)OC[C@@H](C)N(CCc1ccccc1)C[C@H](C)[C@H](OC)CN(C)C2=O -4.85% [at 1.95 µM], C[C@H](CO)N1C[C@H](C)[C@H](CN(C)Cc2cccnc2)Oc2cc(C3=CCCCC3)ccc2S1(=O)=O 37%, O=C(C[C@H]1C[C@H]2c3cc(NC(=O)Nc4ccc(F)cc4)ccc3O[C@H]2[C@@H](CO)O1)NC1CCCC1 -13.7% [at 8 µM], C[C@@H]1CN([C@H](C)CO)C(=O)c2ccccc2-c2ccccc2CO[C@@H]1CN(C)S(=O)(=O)c1ccsc1 12% [at 1.95 µM]
